# What was measured:
# Experiment in all cases: SPOT peptide array binding signal intensity (averaged, normalized) (arbitrary units (background-subtracted, floor 0; scale differs between SH3 domains)); higher = stronger binding of the SH3 domain to the peptide
# [1] = biological target: AgAbp1
# Outline: (§1)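 Binding signal refers to normalized, background-subtracted spot intensity averaged over replicates, expressed in arbitrary units that differ between domains. GST-fused SH3 domains from four yeast species were incubated at 10 μg/ml overnight at 4°C on cellulose membranes of synthetic 15-mer peptides with cysteines replaced by serines. Bound protein was detected with anti-GST antibody, an HRP anti-mouse secondary and luminol, and quantified with Genespotter.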
# [2] = biological target: AgBbc1
# Outline: as §1
# [3] = biological target: AgBem1-D1
# Outline: as §1
# [4] = biological target: AgBzz1-D1
# Outline: as §1
# [5] = biological target: AgBzz1-D2
# Outline: as §1
# [6] = biological target: AgCyk3
# Outline: as §1
# [7] = biological target: AgFus1
# Outline: as §1
# [8] = biological target: AgHof1
# Outline: as §1
# [9] = biological target: AgHse1
# Outline: as §1
# [10] = biological target: AgLsb1
# Outline: as §1
# [11] = biological target: AgLsb4
# Outline: as §1
# [12] = biological target: AgMyo5
# Outline: as §1
# [13] = biological target: AgNbp2
# Outline: as §1
# [14] = biological target: AgRvs167
# Outline: as §1
# [15] = biological target: AgSho1
# Outline: as §1
# [16] = biological target: AgSla1-D1-D2
# Outline: as §1
# [17] = biological target: AgSla1-D3
# Outline: as §1
# [18] = biological target: CaAbp1-D1
# Outline: as §1
# [19] = biological target: CaAbp1-D2
# Outline: as §1
# [20] = biological target: CaBbc1
# Outline: as §1
# [21] = biological target: CaBem1-D1
# Outline: as §1
# [22] = biological target: CaBzz1-D1
# Outline: as §1
# [23] = biological target: CaBzz1-D2
# Outline: as §1
# [24] = biological target: CaCyk3
# Outline: as §1
# [25] = biological target: CaFus1
# Outline: as §1
# [26] = biological target: CaHof1
# Outline: as §1
# [27] = biological target: CaHse1
# Outline: as §1
# [28] = biological target: CaLsb1
# Outline: as §1
# [29] = biological target: CaLsb4
# Outline: as §1
# [30] = biological target: CaMyo5
# Outline: as §1
# [31] = biological target: CaNbp2
# Outline: as §1
# [32] = biological target: CaRvs167
# Outline: as §1
# [33] = biological target: CaRvs167-3
# Outline: as §1
# [34] = biological target: CaSho1
# Outline: as §1
# [35] = biological target: CaSla1-D1-D2
# Outline: as §1
# [36] = biological target: CaSla1-D3
# Outline: as §1
# [37] = biological target: ScAbp1
# Outline: as §1
# [38] = biological target: ScBbc1
# Outline: as §1
# [39] = biological target: ScBem1-D1
# Outline: as §1
# [40] = biological target: ScBzz1-D1
# Outline: as §1
# [41] = biological target: ScBzz1-D2
# Outline: as §1
# [42] = biological target: ScCyk3
# Outline: as §1
# [43] = biological target: ScFus1
# Outline: as §1
# [44] = biological target: ScHof1
# Outline: as §1
# [45] = biological target: ScHse1
# Outline: as §1
# [46] = biological target: ScLsb1
# Outline: as §1
# [47] = biological target: ScLsb2
# Outline: as §1
# [48] = biological target: ScLsb3
# Outline: as §1
# [49] = biological target: ScLsb4
# Outline: as §1
# [50] = biological target: ScMyo3
# Outline: as §1
# [51] = biological target: ScMyo5
# Outline: as §1
# [52] = biological target: ScNbp2
# Outline: as §1
# [53] = biological target: ScPex13
# Outline: as §1
# [54] = biological target: ScRvs167
# Outline: as §1
# [55] = biological target: ScSho1
# Outline: as §1
# [56] = biological target: ScSla1-D1-D2
# Outline: as §1
# [57] = biological target: ScSla1-D3
# Outline: as §1
# [58] = biological target: SpAbp1-D1
# Outline: as §1
# [59] = biological target: SpBbc1
# Outline: as §1
# [60] = biological target: SpBzz1-D1
# Outline: as §1
# [61] = biological target: SpBzz1-D2
# Outline: as §1
# [62] = biological target: SpCyk3
# Outline: as §1
# [63] = biological target: SpHof1
# Outline: as §1
# [64] = biological target: SpHof1-2
# Outline: as §1
# [65] = biological target: SpHof1-3
# Outline: as §1
# [66] = biological target: SpHse1
# Outline: as §1
# [67] = biological target: SpLsb1
# Outline: as §1
# [68] = biological target: SpLsb4
# Outline: as §1
# [69] = biological target: SpMyo1
# Outline: as §1
# [70] = biological target: SpNbp2
# Outline: as §1
# [71] = biological target: SpPex13
# Outline: as §1
# [72] = biological target: SpRvs167
# Outline: as §1
# [73] = biological target: SpSla1-D1-D2
# Outline: as §1
# [74] = biological target: SpSla1-D3
# Outline: as §1
binder,measurement,setting,value
PELAPKREAPKPPAN,SPOT peptide array binding signal intensity,[1],0.5
same,SPOT peptide array binding signal intensity,[2],≤ 0
same,SPOT peptide array binding signal intensity,[3],7.5
same,SPOT peptide array binding signal intensity,[4],34.5
same,SPOT peptide array binding signal intensity,[5],12
same,SPOT peptide array binding signal intensity,[6],≤ 0
same,SPOT peptide array binding signal intensity,[7],0.5
same,SPOT peptide array binding signal intensity,[8],2.5
same,SPOT peptide array binding signal intensity,[9],≤ 0
same,SPOT peptide array binding signal intensity,[10],≤ 0
same,SPOT peptide array binding signal intensity,[11],≤ 0
same,SPOT peptide array binding signal intensity,[12],560
same,SPOT peptide array binding signal intensity,[13],564
same,SPOT peptide array binding signal intensity,[14],2.83
same,SPOT peptide array binding signal intensity,[15],≤ 0
same,SPOT peptide array binding signal intensity,[16],≤ 0
same,SPOT peptide array binding signal intensity,[17],3
same,SPOT peptide array binding signal intensity,[18],≤ 0
same,SPOT peptide array binding signal intensity,[19],3.5
same,SPOT peptide array binding signal intensity,[20],73.2
same,SPOT peptide array binding signal intensity,[21],1
same,SPOT peptide array binding signal intensity,[22],652
same,SPOT peptide array binding signal intensity,[23],265
same,SPOT peptide array binding signal intensity,[24],≤ 0
same,SPOT peptide array binding signal intensity,[25],14
same,SPOT peptide array binding signal intensity,[26],≤ 0
same,SPOT peptide array binding signal intensity,[27],0.5
same,SPOT peptide array binding signal intensity,[28],≤ 0
same,SPOT peptide array binding signal intensity,[29],≤ 0
same,SPOT peptide array binding signal intensity,[30],1.5
same,SPOT peptide array binding signal intensity,[31],1020
same,SPOT peptide array binding signal intensity,[32],0.667
same,SPOT peptide array binding signal intensity,[33],≤ 0
same,SPOT peptide array binding signal intensity,[34],≤ 0
same,SPOT peptide array binding signal intensity,[35],≤ 0
same,SPOT peptide array binding signal intensity,[36],1
same,SPOT peptide array binding signal intensity,[37],1
same,SPOT peptide array binding signal intensity,[38],17
same,SPOT peptide array binding signal intensity,[39],≤ 0
same,SPOT peptide array binding signal intensity,[40],91
same,SPOT peptide array binding signal intensity,[41],10
same,SPOT peptide array binding signal intensity,[42],≤ 0
same,SPOT peptide array binding signal intensity,[43],≤ 0
same,SPOT peptide array binding signal intensity,[44],≤ 0
same,SPOT peptide array binding signal intensity,[45],≤ 0
same,SPOT peptide array binding signal intensity,[46],≤ 0
same,SPOT peptide array binding signal intensity,[47],0.5
same,SPOT peptide array binding signal intensity,[48],≤ 0
same,SPOT peptide array binding signal intensity,[49],≤ 0
same,SPOT peptide array binding signal intensity,[50],1310
same,SPOT peptide array binding signal intensity,[51],906
same,SPOT peptide array binding signal intensity,[52],1560
same,SPOT peptide array binding signal intensity,[53],5
same,SPOT peptide array binding signal intensity,[54],≤ 0
same,SPOT peptide array binding signal intensity,[55],≤ 0
same,SPOT peptide array binding signal intensity,[56],≤ 0
same,SPOT peptide array binding signal intensity,[57],4.5
same,SPOT peptide array binding signal intensity,[58],5
same,SPOT peptide array binding signal intensity,[59],≤ 0
same,SPOT peptide array binding signal intensity,[60],9
same,SPOT peptide array binding signal intensity,[61],0.5
same,SPOT peptide array binding signal intensity,[62],1
same,SPOT peptide array binding signal intensity,[63],0.5
same,SPOT peptide array binding signal intensity,[64],1.5
same,SPOT peptide array binding signal intensity,[65],1
same,SPOT peptide array binding signal intensity,[66],7.5
same,SPOT peptide array binding signal intensity,[67],≤ 0
same,SPOT peptide array binding signal intensity,[68],≤ 0
same,SPOT peptide array binding signal intensity,[69],1220
same,SPOT peptide array binding signal intensity,[70],≤ 0
same,SPOT peptide array binding signal intensity,[71],≤ 0
same,SPOT peptide array binding signal intensity,[72],≤ 0
same,SPOT peptide array binding signal intensity,[73],≤ 0
same,SPOT peptide array binding signal intensity,[74],≤ 0
NFKRLLPRDPSEKSS,SPOT peptide array binding signal intensity,[31],286
same,SPOT peptide array binding signal intensity,[32],6.33
same,SPOT peptide array binding signal intensity,[33],31.5
same,SPOT peptide array binding signal intensity,[34],340
same,SPOT peptide array binding signal intensity,[35],≤ 0
same,SPOT peptide array binding signal intensity,[36],1
same,SPOT peptide array binding signal intensity,[37],66.5
same,SPOT peptide array binding signal intensity,[38],≤ 0
same,SPOT peptide array binding signal intensity,[39],27
same,SPOT peptide array binding signal intensity,[40],21
same,SPOT peptide array binding signal intensity,[41],18
same,SPOT peptide array binding signal intensity,[42],105
same,SPOT peptide array binding signal intensity,[43],308
same,SPOT peptide array binding signal intensity,[44],3
same,SPOT peptide array binding signal intensity,[45],2620
same,SPOT peptide array binding signal intensity,[46],1
same,SPOT peptide array binding signal intensity,[47],2
same,SPOT peptide array binding signal intensity,[48],83.5
same,SPOT peptide array binding signal intensity,[49],1
same,SPOT peptide array binding signal intensity,[50],2
same,SPOT peptide array binding signal intensity,[51],4.5
same,SPOT peptide array binding signal intensity,[52],35.5
same,SPOT peptide array binding signal intensity,[53],3.5
same,SPOT peptide array binding signal intensity,[54],16.2
same,SPOT peptide array binding signal intensity,[55],1040
same,SPOT peptide array binding signal intensity,[56],35.5
same,SPOT peptide array binding signal intensity,[57],0.5
same,SPOT peptide array binding signal intensity,[58],21
same,SPOT peptide array binding signal intensity,[59],1
same,SPOT peptide array binding signal intensity,[60],17.5
same,SPOT peptide array binding signal intensity,[61],0.5
same,SPOT peptide array binding signal intensity,[62],7
same,SPOT peptide array binding signal intensity,[63],283
same,SPOT peptide array binding signal intensity,[64],88
same,SPOT peptide array binding signal intensity,[65],1360
same,SPOT peptide array binding signal intensity,[66],2380
same,SPOT peptide array binding signal intensity,[67],≤ 0
same,SPOT peptide array binding signal intensity,[68],23
same,SPOT peptide array binding signal intensity,[69],7.25
same,SPOT peptide array binding signal intensity,[70],44
same,SPOT peptide array binding signal intensity,[71],5
same,SPOT peptide array binding signal intensity,[72],19.3
same,SPOT peptide array binding signal intensity,[73],0.5
same,SPOT peptide array binding signal intensity,[74],3

# — the supplement of paper PMC4466140
